# Results: PubChem BioAssay (NCATS)
# Results filed as inconclusive are left out. Entries that show only a call come without a potency. Values without a mark were called inactive. Calls of active or inactive are those of the source. Calls come from the whole dose curve; as a rule, active = well fitted curve in the direction sought with a large enough effect; inconclusive = small, poorly fitted or top-dose-only effect, or another doubt; inactive = no such curve, though single readings can be large; an effect the other way counts as inactive or inconclusive.
# How the values were obtained:
# [1] = Drug repurposing screens with cells derived from glioblastoma tumor samples (AID 1345199); details: GBM patient neurospheres viability, ATP luminescence, 48 h; note: nearly all actives have a fitted effect of over 40% in size; note: potency is the fitted concentration of half-maximal effect
# Summary of the method: (§1)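 Four patient lines of CD133+ GBM neurospheres were screened at several concentrations; hits were retested in those lines plus three slower-growing GBM lines, using 48-hour treatment and ATP-based viability.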
# C33A = experiment: Primary qHTS to identify gynecologic anti-cancer compounds using libraries of approved drugs and bioactive compounds (AID 1345084); details: Gynecologic cancer cell panel viability, ATPlite luminescence, 48 h; series mostly up to 57.5 µM; note: nearly all actives have a fitted effect of over 55% in size
# Summary of the method: (§2)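 Cells, 1,000 per well, plated 16 h, then exposed 48 h at 37 C to compounds. Viability by ATPlite luminescence after 15 min at room temperature.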
# CASKI = experiment: as above; details: Gynecologic cancer cell panel viability, ATPlite luminescence, 48 h; series mostly up to 57.5 µM
# Summary of the method: as §2
# HeLa = experiment: as above; details: Gynecologic cancer cell panel viability, ATPlite luminescence, 48 h; series mostly up to 57.5 µM
# Summary of the method: as §2
# JEG-3 = experiment: as above; details: Gynecologic cancer cell panel viability, ATPlite luminescence, 48 h; series mostly up to 57.5 µM
# Summary of the method: as §2
# OV90 = experiment: as above; details: Gynecologic cancer cell panel viability, ATPlite luminescence, 48 h; series mostly up to 57.5 µM
# Summary of the method: as §2
# PA-1 = experiment: as above; details: Gynecologic cancer cell panel viability, ATPlite luminescence, 48 h; series mostly up to 57.5 µM
# Summary of the method: as §2
# Tov-21-G = experiment: as above; details: Gynecologic cancer cell panel viability, ATPlite luminescence, 48 h; series mostly up to 57.5 µM
# Summary of the method: as §2
# astro = control astrocytes; experiment: Drug repurposing screens with cells derived from glioblastoma tumor samples (AID 1345199); details: viability, ATP luminescence, 48 h; series mostly up to 45.9 µM; note: nearly all actives have a fitted effect of over 40% in size; note: potency is the fitted concentration of half-maximal effect
# Summary of the method: as §1
# Es-2 = experiment: Primary qHTS to identify gynecologic anti-cancer compounds using libraries of approved drugs and bioactive compounds (AID 1345084); details: Gynecologic cancer cell panel viability, ATPlite luminescence, 48 h; series mostly up to 57.5 µM; note: nearly all actives have a fitted effect of over 55% in size
# Summary of the method: as §2
# Hek293T = experiment: as above; details: Gynecologic cancer cell panel viability, ATPlite luminescence, 48 h, control line for the selectivity index; series mostly up to 57.5 µM
# Summary of the method: as §2
# SKOV3 = experiment: as above; details: Gynecologic cancer cell panel viability, ATPlite luminescence, 48 h; series mostly up to 57.5 µM
# Summary of the method: as §2
# Tov112D = experiment: as above; details: Gynecologic cancer cell panel viability, ATPlite luminescence, 48 h; series mostly up to 57.5 µM
# Summary of the method: as §2
# [2] = at 45.9 µM (top of the series), tumour line B
# [3] = at 45.9 µM (top of the series), tumour line D
# [4] = at 46.1 µM (top of the series), tumour line C
smiles,measurement,setting,value
CCOC(=O)C1=C(COCCN)NC(C)=C(C(=O)OC)C1c1ccccc1Cl (stereo unspecified),"activity, negative = cell killing",[1]; [2],-28.9%
same,Potency,[1]; tumour line A,11.2 µM (active)
COc1ccc(C[C@H](C)NC[C@@H](O)c2ccc(O)c(NC=O)c2)cc1,Potency,C33A,inactive
same,Potency,CASKI,inactive
same,Potency,HeLa,inactive
same,Potency,JEG-3,inactive
same,Potency,OV90,inactive
same,Potency,PA-1,inactive
same,Potency,Tov-21-G,inactive
same,"activity, negative = cell killing",[1]; [3],-10.9%
same,"activity, negative = cell killing",[1]; [4],-28.7%
same,Potency,[1]; tumour line A,17.8 µM (active)
same,Potency,astro,inactive
O=C(Nc1ccc(O)cc1)c1ccccc1O,"activity, negative = cell killing",[1]; [4],-27.7%
CCCCC[C@H](O)/C=C/[C@H]1[C@H](O)CC(=O)[C@@H]1CCCCCCC(=O)O,"activity, negative = cell killing","[1]; at 20 µM (top of the series), tumour line C",1.46%
same,"activity, negative = cell killing","[1]; at 21.2 µM (top of the series), tumour line B",-10.6%
same,"activity, negative = cell killing","[1]; at 21.2 µM (top of the series), tumour line D",-20.2%
same,Potency,[1]; tumour line A,11.2 µM (active)
C=C1CC[C@H](O)CC1=C/C=C1\CCC[C@]2(C)[C@@H]([C@H](C)/C=C/[C@H](C)C(C)C)CC[C@@H]12,Potency,C33A,inactive
same,Potency,CASKI,inactive
same,Potency,Es-2,inactive
same,Potency,HeLa,inactive
same,Potency,Hek293T,inactive
same,Potency,JEG-3,inactive
same,Potency,OV90,inactive
same,Potency,PA-1,inactive
same,outcome,SKOV3,inactive
same,Potency,Tov-21-G,inactive
same,outcome,Tov112D,inactive
same,"activity, negative = cell killing",[1]; [4],6.83%
same,Potency,[1]; tumour line A,10 µM (active)
CO[C@H]1C[C@@H]2CC[C@@H](C)[C@@](O)(O2)C(=O)C(=O)N2CCCC[C@H]2C(=O)O[C@H]([C@H](C)C[C@@H]2CC[C@@H](OC(=O)C(C)(CO)CO)[C@H](OC)C2)CC(=O)[C@H](C)/C=C(\C)[C@@H](O)[C@@H](OC)C(=O)[C@H](C)C[C@H](C)/C=C/C=C/C=C/1C,Potency,C33A,inactive
same,Potency,CASKI,inactive
same,Potency,Es-2,inactive
same,Potency,HeLa,inactive
same,Potency,Hek293T,inactive
same,Potency,JEG-3,inactive
same,Potency,OV90,inactive
same,Potency,PA-1,inactive
same,Potency,Tov-21-G,inactive
same,outcome,Tov112D,inactive
same,"activity, negative = cell killing",[1]; [2],-14.4%
same,"activity, negative = cell killing",[1]; [3],-16%
same,"activity, negative = cell killing","[1]; at 46 µM (top of the series), tumour line A",-25.2%
same,"activity, negative = cell killing",[1]; [4],-22.5%
same,Potency,astro,inactive
